Assay results from PubChem BioAssay AID686979 (National Center for Advancing Translational Sciences (NCATS), 2013).
The whole screen tested about 420,000 compounds, of which about 50,000 (12%) were called active. Not shown: some 26% with an inconclusive outcome. The entries come from a sample that favours actives as a whole. Unmarked numbers belong to inactive results. Calls follow the shape of the dose curve; as a rule, active = well fitted inhibition curve with a large enough effect; inconclusive = small, poorly fitted or top-dose-only effect; inactive = flat fitted curve, though single readings scatter.
% is scaled to controls: 0 for no effect and ±100 for the full control effect; potency is read from the fitted curve at half-maximal effect.

Test: qHTS for Inhibitors of human tyrosyl-DNA phosphodiesterase 1 (TDP1): qHTS in cells in presence of CPT; also: nearly all actives have a fitted effect of over 55% in size
Settings: chicken DT40 Tdp1-/-;hTDP1 cells + 20 nM CPT, ATP luminescence, 48 h; series mostly up to 46.2 µM; activity change, negative = growth inhibition: at the top concentration
Method in brief: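 Chicken DT40 Tdp1-/- cells complemented with human TDP1, 400 cells/well, exposed to compounds plus 20 nM camptothecin for at least 48 h at 37 C; viability read as ATP content by CellTiter-Glo luminescence.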
With `CCOC(=O)C1CCCN(C(=O)CSc2nnc3nc(C)cc(C)n23)C1` (stereo not drawn) the Potency was 25.9 µM (active).
For `CC(=O)c1sc(NC(=O)c2ccc(C)cc2)nc1C`, the “activity change, negative = growth inhibition” value was 1.92%.
With `S=C(NCCc1ccccc1)Nc1ccccc1` the “activity change, negative = growth inhibition” value was -25.1%.
In the case of `CCc1ccccc1N1C(=O)CN(S(=O)(=O)CC)CC1(C)C(=O)NC1CCCCC1` (stereo not drawn), the “activity change, negative = growth inhibition” value is reported as -16.5%.
In the case of `COC(=O)C1(C)NC(c2ccc(F)cc2)C2C(=O)N(c3ccccc3)C(=O)C21` (stereo not drawn), the “activity change, negative = growth inhibition” value is reported as 10%.
For `C#CCCCc1nc2ccccc2c(=O)n1N`, the “activity change, negative = growth inhibition” value was 19.6%.
For `O=C(NN=Cc1ccc(N2CCOCC2)cc1)c1cc2ccccc2cc1O`, the “activity change, negative = growth inhibition” value was -27.4%.
For `CCC(CC)C(=O)N1CC(=O)Nc2ccc(Br)cc2C1c1ccccc1` (stereo not drawn), the Potency was 23.1 µM (active).
For `C=CCNC(=O)COC(=O)c1ccccc1C(=O)N(C)C1CCCCC1`, the “activity change, negative = growth inhibition” value was -5.9%.
With `Cc1cnc(-n2ncc(C(=O)N3CCN(C(C)C)CC3)c2-c2ccco2)nc1-c1ccc(F)cc1` the “activity change, negative = growth inhibition” value was -0.952%.
With `COc1ccc(-c2[nH]c3c(c2-c2c(-n4cccc4)n(C)c(=O)n(C)c2=O)c(=O)n(C)c(=O)n3C)cc1` the “activity change, negative = growth inhibition” value was -19.5%.
For `Clc1ccc(N/N=C/c2cccs2)nn1`, the “activity change, negative = growth inhibition” value was 14.4%.
In the case of `CCCCNC(=O)CSc1nc2cc3c(cc2c(=O)n1CCCCCC(=O)NCc1ccc2c(c1)OCO2)OCO3`, the “activity change, negative = growth inhibition” value is reported as 9.03%.
In the case of `COC(=O)c1cccc(N(C(=O)CNC(=O)c2cccs2)C(C(=O)NCC2CCCO2)c2ccc(OC)c(OC)c2)c1` (stereo not drawn), the “activity change, negative = growth inhibition” value is reported as 1.61%.
In the case of `O=C(Cc1ccc(S(=O)(=O)N2CCOCC2)s1)N1CCN(c2ccc(C(F)(F)F)cc2[N+](=O)[O-])CC1`, the Potency is reported as 14.6 µM (active).
For `COc1ccccc1C(=O)NC(CCSC)C(=O)NNC(=O)c1ccccc1C` (stereo not drawn), the “activity change, negative = growth inhibition” value was 7.15%.
For `O=C(O)CCC(=O)N(Cc1ccccc1)Cc1ccccc1`, the “activity change, negative = growth inhibition” value was -9%.
In the case of `CCn1c(C)c(C)c2cc(C(=O)N3CCN(c4cccc(C)c4C)CC3)ccc21`, the Potency is reported as 20.6 µM (active).
For `COc1ccccc1C(=O)N/C(=C/c1ccco1)C(=O)Nc1ccc(C(=O)O)cc1`, the “activity change, negative = growth inhibition” value was 9.19%.
With `Cc1cc(C(=O)COc2ccc(Br)cc2F)c(C)n1C1CC1` the Potency was 7.31 µM (active).
In the case of `CCc1nc2c(cnn2-c2ccc(C)cc2)c(=O)n1-c1ccc(C)cc1`, the “activity change, negative = growth inhibition” value is reported as -22.7%.
With `O=c1c([N+](=O)[O-])cccn1Cc1ccc(F)cc1Cl` the Potency was 11.6 µM (active).
In the case of `CCSc1nnc2c(n1)OC(c1ccc(OCC(=O)O)cc1)Nc1ccccc1-2` (stereo not drawn), the “activity change, negative = growth inhibition” value is reported as -10%.
With `Cc1ccc(S(=O)(=O)N2CCC3(CC2)OCCO3)c(C)c1` the “activity change, negative = growth inhibition” value was -0.485%.
With `Cn1c(CCc2ccccc2)nnc1SCC(N)=O` the “activity change, negative = growth inhibition” value was -1.76%.
For `CN1CCN(C(=O)N2c3ccccc3CCc3ccccc32)CC1`, the “activity change, negative = growth inhibition” value was 18.3%.
In the case of `COc1ccc(C(=O)OC(C)C(=O)NC2CCCC2)cc1S(=O)(=O)N1CCOCC1` (stereo not drawn), the “activity change, negative = growth inhibition” value is reported as -15.1%.
In the case of `Cc1ccc2c(c1)N(CC(=O)NCC1CCCO1)C(=O)CO2` (stereo not drawn), the “activity change, negative = growth inhibition” value is reported as 2.88%.
